In the library only some 22% were active in any assay of this set; here they are far more common.
CYP2C19 inhib = blockers of cytochrome P450 2C19 activity – biochemical, luminescence, ADME assay, primary screen. P33261. CYP2C19 Supersomes, luciferin-H EGE luminescence, 30 min. inhibition, % at 5 µM. hit rate 21% among 96,000. AID 778, 2007;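 active = CYP2C19 inhibition above a set limit at 5 µM in the primary screen, cut at about 50% in these data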
Target sequence (P33261 whole entry, looked up): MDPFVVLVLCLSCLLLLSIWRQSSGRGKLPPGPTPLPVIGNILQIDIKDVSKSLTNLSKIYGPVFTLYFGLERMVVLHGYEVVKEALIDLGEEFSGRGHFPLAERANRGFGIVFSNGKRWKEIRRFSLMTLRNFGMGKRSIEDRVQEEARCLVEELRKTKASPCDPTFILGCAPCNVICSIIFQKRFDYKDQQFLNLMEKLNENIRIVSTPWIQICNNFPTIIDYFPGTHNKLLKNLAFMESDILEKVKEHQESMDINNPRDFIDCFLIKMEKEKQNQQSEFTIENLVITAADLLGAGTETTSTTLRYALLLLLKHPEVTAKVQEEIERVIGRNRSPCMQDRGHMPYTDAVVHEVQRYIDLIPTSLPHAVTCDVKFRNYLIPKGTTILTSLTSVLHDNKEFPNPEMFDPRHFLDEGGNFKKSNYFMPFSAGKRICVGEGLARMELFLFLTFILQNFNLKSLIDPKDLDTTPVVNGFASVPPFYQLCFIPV
CYP2C9 inh = blockers of cytochrome P450 2C9 activity – biochemical, luminescence, ADME assay, primary screen | CYP2C9 Supersomes, luciferin-H conversion | inhibition, % at 5 µM | hit rate 20% among 96,000 | AID 777, 2007;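 active = blocking of liver enzyme CYP2C9 beyond about 50% at 5 µM, limit read from the data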
CYP2C19 act = human CYP2C19 activators, primary screen, biochemical, luminescence; recombinant CYP2C19, luciferin-H EGE luminescence; active compounds read high; 0 = fully inhibited enzyme, 1 = untreated enzyme; activation factor at 5 µM; 96,000 tested, under 10 active; AID 1025, 2008;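 active = activation factor of at least 2 at 5 µM in the primary screen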
Measles CPE = compounds protecting cells from measles virus cytopathic effect, primary screen, measles RdRp inhibitor project, single point, MLSMR library, absorbance | Measles virus-infected cells, CPE protection | protection (pct of control), % at 4 µM | hit rate 1.5% among 140,000 | AID 841, 2007; in the data active = protection mostly above about 24%, no sharp cut-off; inactive = mostly below about 26%
CYP2C9 act = human CYP2C9 activators, primary screen, biochemical, luminescence; activation factor at 5 µM; recombinant CYP2C9, luciferin-H conversion; active compounds read high; factor 1 = untreated enzyme, 0 = blocked; hit rate 1.4% among 96,000; Cytochrome P450 2C9 (Homo sapiens), P11712;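 active = activation factor of 2 or more for CYP2C9 at a 5 µM dose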
Of the large screens only hits and unclear results are named; the others gave an inactive call.

CC1Cc2nc(SCC(=O)NCc3ccco3)n(Cc3ccccc3)c(=O)c2S1 (centres undefined)	none
N#CC(C#N)=c1ccc2c(c1)N1C3=C(CCCC3)CC3CCCCC31N=2 (centres undefined)	CYP2C19 inhib 90.0, CYP2C9 inh 97.8
Cc1ccc(C)c(/C(O)=C2/C(=O)C(=O)N(CCN3CCOCC3)C2c2ccco2)c1 (centres undefined)	none
COc1ccc(CN(CCC(c2ccccc2)c2ccc(OC(C)C)cc2)C(=O)CCl)cc1OC (centres undefined)	none (no result: CYP2C19 inhib, CYP2C9 inh, CYP2C19 act, CYP2C9 act)
O=C(OCCN1CCOCC1)c1cccs1	none
COc1ccc(-c2cc(=Nc3ccc(C)cc3)c3ccccc3o2)cc1	CYP2C9 inh 53
CCOc1ccccc1-n1c(SCC(=O)NC(C)(C)C)nnc1-c1ccoc1C	none
CC(=O)Nc1ccc(S(=O)(=O)n2cnc3cc(C)c(C)cc32)cc1	CYP2C19 inhib 100, CYP2C9 inh 78
CCOC(=O)c1c(C)[nH]c(C(=O)COC(=O)COc2ccc(OC)cc2)c1C	none (no result: CYP2C19 inhib, CYP2C9 inh, CYP2C19 act, CYP2C9 act)
O=C1CC(c2cccc(Cl)c2)CC(O)=C1C=NC1CCCC1 (centres undefined)	none (no result: CYP2C19 inhib, CYP2C9 inh, CYP2C19 act, CYP2C9 act)
O=C(O)c1cc(S(=O)(=O)O)ccc1O	Measles CPE 54.9
CCN(CC)C(=O)C1CCCN(Cc2ccc(F)c(F)c2)C1 (centres undefined)	CYP2C19 inhib 55
CCCSc1nc2c(=O)[nH][nH]c(=O)c2n1Cc1ccccc1	none (no result: CYP2C19 inhib, CYP2C9 inh, CYP2C19 act, CYP2C9 act)
COc1ccc(OC)c(NC(=O)CCN2CCN(c3ccccc3)CC2)c1	none
Cc1ccc(C(C)NC(=O)c2ccco2)cc1 (centres undefined)	none (no result: CYP2C19 inhib, CYP2C9 inh, CYP2C19 act, CYP2C9 act)
CCOC(=O)N1CCC(N2CCN(S(=O)(=O)c3ccc4ccccc4c3)CC2)CC1	CYP2C9 act 2.2
COc1cc(NC(=O)c2ccccc2Cl)c(OC)cc1NC(=O)CN1CCOCC1	none
Cc1nc([N+](=O)[O-])c(Br)n1CC(=O)c1ccc(Br)cc1	CYP2C9 inh 54
Fc1ccccc1CSc1ncnc2sc3c(c12)CCCC3	none (no result: CYP2C19 inhib, CYP2C9 inh, CYP2C19 act, CYP2C9 act)
CSc1cccc(NC(=O)CCC(=O)O)c1	none (no result: CYP2C19 inhib, CYP2C9 inh, CYP2C19 act, CYP2C9 act)
CN1CCN(c2oc(-c3ccco3)nc2S(=O)(=O)c2ccccc2)CC1	none
CC(Oc1ccc(Cl)cc1Cl)C(=O)OCn1nnc2ccccc2c1=O (centres undefined)	none
CCOc1ccc2c(c1)C(C)=CC(C)(C)N2C(=O)Nc1ccccc1F	none (no result: CYP2C19 inhib, CYP2C9 inh, CYP2C19 act, CYP2C9 act)
CCC(C)NC(=O)CN(c1ccc(OC)cc1)S(=O)(=O)c1ccc(NC(C)=O)cc1 (centres undefined)	CYP2C9 inh 57
Cc1ccc(CSc2nc3ccncc3[nH]2)cc1	CYP2C19 inhib 99, CYP2C9 inh 88
CCN(CCCNc1ncnc2nc[nH]c12)c1cccc(C)c1	CYP2C19 inhib 83.0, CYP2C9 inh 78.0
Cc1[nH]c(=O)[nH]c(=O)c1NS(=O)(=O)c1ccccc1	none (no result: CYP2C19 inhib, CYP2C9 inh, CYP2C19 act, CYP2C9 act)
CN(C)CCCNC(=O)CC(c1ccccc1)c1ccccc1O (centres undefined)	none
COc1ccc(OC)c(S(=O)(=O)Nc2ccccc2C(=O)O)c1	none
O=C(C1CC2CCC1C2)N1CCN(Cc2ccc3c(c2)OCO3)CC1 (centres undefined)	CYP2C19 inhib 58
Cc1nn(S(=O)(=O)N(C)C)c(C)c1CN1C(=O)c2ccccc2C1=O	none
O=C(NCCNS(=O)(=O)c1cccc(C(F)(F)F)c1)c1cc(OCC(F)(F)F)ccc1OCC(F)(F)F	CYP2C19 inhib 79.6
Cc1ccccc1CSc1nnc(-c2cccs2)n1Cc1ccco1	CYP2C19 inhib 62
O=C(NCC1CCCO1)c1ccc(S(=O)(=O)N2CCC(c3nc4ccc(Cl)cc4[nH]3)CC2)cc1 (centres undefined)	none (no result: CYP2C19 inhib, CYP2C9 inh, CYP2C19 act, CYP2C9 act)
CCc1nc(SCC(=O)N2CC(=O)Nc3ccccc32)c2c(C)c(C)sc2n1	none
CCn1c(SCC(=O)Nc2ccccc2N2CCCCC2)nc2c1c(=O)n(C)c(=O)n2C	CYP2C9 inh 79
CCN(CC)S(=O)(=O)c1ccc2oc(C(=O)NCc3ccc(F)cc3)c(C)c2c1	CYP2C19 inhib 58.2, CYP2C9 inh 59.4
Cc1oc(-c2ccccc2)cc1C(=O)Nc1ccccc1	none
N#Cc1nc(-c2ccc(F)cc2)oc1NCc1ccccc1	none
COCC(C)NCc1ccccc1C (centres undefined)	CYP2C9 inh 80
COc1ccc(-c2nnc(SCC(=O)N3CCC(Cc4ccccc4)CC3)o2)cc1OC	CYP2C19 inhib 93.4, CYP2C9 inh 64.7
CCn1c(SCC(=O)N(Cc2ccccc2)C2CCS(=O)(=O)C2)nc2ccccc2c1=O (centres undefined)	CYP2C19 inhib 81, CYP2C9 inh 95
COc1ccc(/C=N/NC(=O)c2ccccc2O)cc1CSc1ccccn1	none (no result: CYP2C19 inhib, CYP2C9 inh, CYP2C19 act, CYP2C9 act)
Cc1ccc(-c2nnn(CC(=O)Nc3ccccc3N3CCOCC3)n2)cc1	CYP2C9 inh 78.8
O=C(CN1C(=O)CC(c2ccccc2)=Nc2ccccc21)NCc1ccco1	CYP2C9 inh 71
CCCn1c(SCC(=O)N2c3ccccc3Sc3ccccc32)nc2c1c(=O)n(C)c(=O)n2C	none
COC(=O)CSc1nc(N)c(C#N)c(-c2ccco2)c1C#N	none
CC(=O)Nc1ccc(/C(C)=N/NS(=O)(=O)c2ccc(C)cc2)cc1	CYP2C9 inh 71
Cc1cccn2c1nc(=S)n2C(=O)c1ccco1	none (no result: CYP2C19 inhib, CYP2C9 inh, CYP2C19 act, CYP2C9 act)
O=C(Cn1cnc2ccccc2c1=O)c1ccc2ccccc2c1	none
O=C(c1cc2c(s1)-c1ccccc1OC2)N1CCN(c2ccccc2)CC1	CYP2C19 inhib 72, CYP2C9 inh 71
c1ccc(N2CCN(c3ncnc4sc5c(c34)CCC5)CC2)cc1	CYP2C19 inhib 75.2, CYP2C9 inh 72.0
CC(C)C(C)(C#N)NC(=O)CSc1nc2scc(-c3ccco3)c2c(=O)n1-c1ccccc1 (centres undefined)	CYP2C9 inh 55
CCc1cc2c(N3CCN(c4ccccc4)CC3)ncnc2s1	CYP2C9 inh 56.2
O=C(O)c1ccccc1C(=O)NCc1ccccc1	none
COc1ccc(Cl)cc1Nc1nc(-c2sc(NC(=O)CC(C)C)nc2C)cs1	CYP2C9 inh 52
CCOC(=O)c1ccc(Cn2c(-c3ccccc3)nnc2-c2ccccc2)o1	CYP2C9 inh 58
CSCC[C@H](NC(=O)C1CCN(S(=O)(=O)c2ccc(C)cc2)CC1)C(=O)NC1CCS(=O)(=O)C1 (some centres undefined)	none (no result: CYP2C19 inhib, CYP2C9 inh, CYP2C19 act, CYP2C9 act)
O=C(Nc1cccc(F)c1)N1CC=C(c2ccc(Cl)cc2)CC1	CYP2C19 inhib 95.8, CYP2C9 inh 95.7
CC1CCN(C(=S)Nc2ccc(F)cc2)CC1	none (no result: CYP2C19 inhib, CYP2C9 inh, CYP2C19 act, CYP2C9 act)
C=CCC1(C#N)C(=S)NC2=C(C(=O)CC(C)(C)C2)C1c1ccc(Br)cc1 (centres undefined)	none (no result: CYP2C19 inhib, CYP2C9 inh, CYP2C19 act, CYP2C9 act)
O=S(=O)(/C=C/c1ccccc1)c1ccccc1	CYP2C19 inhib 90.8, CYP2C9 act 4.1
CNC(=S)N1N=C(c2ccc(Br)cc2)CC1c1ccc(Br)cc1 (centres undefined)	CYP2C19 inhib 98, CYP2C9 inh 95
